# Assay results reported in article PMC11062922 (Nature Chemical Biology, 2023).
# Key:
# Set-up in all cases: species or system human, MV4-11 + K-562 + COLO205 + SK-N-BE2 + OVCAR-8
# SMG1 = conditions: read-out: apparent Kd; compound concentrations: 100 nM and 1000 nM (sheet 'Samples'), CATDS: 0.40091827457547202; n = 1
# AGPS = conditions: read-out: apparent Kd; compound concentrations:100 nM and 1000 nM (sheet 'Samples'); n = 1
# PRKG1 = conditions: read-out: apparent Kd; compound concentrations:100 nM and 1000 nM (sheet 'Samples'); n = 1
# PRKX = conditions: read-out: apparent Kd; compound concentrations:100 nM and 1000 nM (sheet 'Samples'); n = 1
# ROCK2 = conditions: read-out: apparent Kd; compound concentrations:100 nM and 1000 nM (sheet 'Samples'); n = 1
# IARS = conditions: read-out: apparent Kd; compound concentrations: 100 nM and 1000 nM (sheet 'Samples'), CATDS: 0.121118103418118; n = 1
# IGF1R = conditions: read-out: apparent Kd; compound concentrations: 100 nM and 1000 nM (sheet 'Samples'), CATDS: 4.98725467652835E-2; n = 1
# INSR = conditions: read-out: apparent Kd; compound concentrations: 100 nM and 1000 nM (sheet 'Samples'), CATDS: 5.9878421296946899E-2; n = 1
# GRAMD1A = conditions: read-out: apparent Kd; compound concentrations: 100 nM and 1000 nM (sheet 'Samples'), CATDS: 4.7101579015389999E-2; n = 1
# MAP4K4 = conditions: read-out: apparent Kd; compound concentrations: 100 nM and 1000 nM (sheet 'Samples'), CATDS: 5.45482325953821E-2; n = 1
# HSP90AA1 = conditions: read-out: apparent Kd; compound concentrations: 100 nM and 1000 nM (sheet 'Samples'), CATDS: 6.9109754816413196E-2; n = 1
# HSPE1 = conditions: read-out: apparent Kd; compound concentrations: 100 nM and 1000 nM (sheet 'Samples'), CATDS: 0.293798637885134; n = 1
# NME2;NME2P1 = conditions: read-out: apparent Kd; compound concentrations: 100 nM and 1000 nM (sheet 'Samples'), CATDS: 6.5363052061215496E-2; n = 1
# PGK1 = conditions: read-out: apparent Kd; compound concentrations: 100 nM and 1000 nM (sheet 'Samples'), CATDS: 0.39771264362053399; n = 1
# RAB6A;RAB6B = conditions: read-out: apparent Kd; compound concentrations: 100 nM and 1000 nM (sheet 'Samples'), CATDS: 6.2517900726017095E-2; n = 1
# CAMK2G = conditions: read-out: apparent Kd; compound concentrations:100 nM and 1000 nM (sheet 'Samples'); n = 1
structure (smiles),measurement,setting,value
COc1ccc(-c2ccncc2)cc1C(N)=O [GSK605714A],potency estimated from few doses,SMG1,1830 nM
COc1ccc(COc2ccc(Cc3cnc(N)nc3N)cc2OC)cc1 [GW632580X],potency estimated from few doses,AGPS,1650 nM
COc1ccc(C2=NC(c3ccc(Cl)cc3F)C(C(=O)Nc3ccc4[nH]ncc4c3)=C(C)N2)cn1.O=C(O)C(F)(F)F (stereo not shown) [GSK534913A],potency estimated from few doses,PRKG1,825 nM
same,potency estimated from few doses,PRKX,758 nM
same,potency estimated from few doses,ROCK2,131 nM
CS(=O)(=O)c1ccc(-c2nc3n(c2-c2ccncc2)CCC3)cc1 [SKF-105942],potency estimated from few doses,IARS,1900 nM
COc1cc(N2CCN(C(C)C)CC2)ccc1Nc1nc(Nc2cccc(F)c2C(=O)O)c2cc[nH]c2n1 [GSK1819799A],potency estimated from few doses,IGF1R,1270 nM
same,potency estimated from few doses,INSR,816 nM
COc1ccc(-c2nn3ncccc3c2-c2ccnc(Nc3ccc4c(c3)OCCO4)n2)cc1 [GW827106X],potency estimated from few doses,GRAMD1A,1730 nM
same,potency estimated from few doses,MAP4K4,1220 nM
Cc1[nH]nc2c1N=C(c1ccccc1Cl)c1cc([N+](=O)[O-])ccc1N2 [RO0274406-000],potency estimated from few doses,HSP90AA1,1380 nM
same,potency estimated from few doses,HSPE1,60.7 nM
same,potency estimated from few doses,NME2;NME2P1,1680 nM
same,potency estimated from few doses,PGK1,37.7 nM
Fc1cccc(COc2ccc(Nc3ncncc3C#Cc3ccccc3)cc2Cl)c1 [GW651576X],potency estimated from few doses,RAB6A;RAB6B,1160 nM
Cl.Oc1ccc2ncnc(Nc3ccc(OCc4ccccc4)cc3)c2c1 [GI262866A],potency estimated from few doses,CAMK2G,385 nM
